In PubChem BioAssay (Tox21) one finds Potency data, which are given here for 23 molecules.

Records with an inconclusive call do not appear. Calls of active or inactive are those of the source. Unless noted, the call rests on the fitted dose curve; in most records, active means well fitted curve in the direction sought with a large enough effect in the repeat runs; inconclusive means weak or mixed curves; inactive means no such curve, though single readings can be large; an effect the other way counts as inactive or inconclusive.

Assay [1] has as its target Acetylcholinesterase (Homo sapiens) (UniProt P22303). The assay is described as follows: Acetylcholinesterase (AChE) small molecule antagonists: enzyme-based qHTS assay (AID 1347397; calls by dose curve; further: nearly all actives have a fitted effect of over 55% in size). The settings on record: Potency: AChE enzyme activity inhibition. A digest of the protocol:
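Compound or DMSO vehicle was pin-transferred onto recombinant human AChE (50 mU/mL as dispensed) and left 30 min at room temperature. Acetylthiocholine with DTNB then started the reaction, read colorimetrically 10 min later.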

For assay [2] the target is unchanged. The assay is described as follows: Acetylcholinesterase (AChE) small molecule antagonists: fluorescence cell-based qHTS assay (AID 1347398; calls by dose curve; further: nearly all actives have a fitted effect of over 50% in size). The settings on record: Potency: AChE activity. A digest of the protocol: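 Using neuroblastoma SH-SY5Y cells as the enzyme source, test chemicals are preincubated 30 min at 37 C; AChE-driven acetylthiocholine cleavage is then quantified by thiocholine-dependent Thiolite Green fluorescence after 40 min at room temperature.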

Assay [3] has the same target. The assay is described as follows: Acetylcholinesterase (AChE) small molecule antagonists: enzyme-based qHTS assay with human liver microsomes (AID 1347399; calls by dose curve; further: nearly all actives have a fitted effect of over 60% in size). The settings on record: Potency: qHTS inhibition. The gist of the method: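 Recombinant human AChE (50 mU/mL in the enzyme mix) and human liver microsomes (0.25 mg/mL final) were preincubated with compound and NADPH (0.25 mg/mL final) for 30 min at 37 C. Acetylthiocholine/DTNB was then added; thiocholine was read colorimetrically after 10 min at room temperature.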

Assay [4] deals with Cytochrome P450 2D6 (Homo sapiens) (UniProt P10635). The assay is described as follows: Cytochrome P450 Family 2 Subfamily D Member 6 (CYP2D6) small molecule antagonists: luciferase reporter qHTS assay (AID 1671196). Further: nearly all actives have a fitted effect of over 50% in size. The gist of the method: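 Room-temperature luminescent CYP2D6 activity assay: compound preincubated 10 min with enzyme–substrate mix, NADPH-initiated reaction 1 h, detection reagent 20 min before reading.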
Chain of Cytochrome P450 2D6 (Homo sapiens) (P10635 whole entry, looked up): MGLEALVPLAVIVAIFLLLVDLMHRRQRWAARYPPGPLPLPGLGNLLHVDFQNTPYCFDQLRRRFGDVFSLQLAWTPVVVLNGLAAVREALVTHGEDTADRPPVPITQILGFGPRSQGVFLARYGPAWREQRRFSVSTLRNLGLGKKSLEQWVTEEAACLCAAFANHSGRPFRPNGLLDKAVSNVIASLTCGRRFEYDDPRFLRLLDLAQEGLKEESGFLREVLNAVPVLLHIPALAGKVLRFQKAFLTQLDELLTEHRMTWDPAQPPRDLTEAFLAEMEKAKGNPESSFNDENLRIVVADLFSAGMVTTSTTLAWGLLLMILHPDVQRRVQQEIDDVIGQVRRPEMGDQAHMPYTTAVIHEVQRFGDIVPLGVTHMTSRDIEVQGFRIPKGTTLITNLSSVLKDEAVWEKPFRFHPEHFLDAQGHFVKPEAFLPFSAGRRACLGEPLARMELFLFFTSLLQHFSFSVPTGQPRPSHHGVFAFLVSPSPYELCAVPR

The target of assay [5] is Cytochrome P450 2C19 (Homo sapiens) (UniProt P33261). The experiment in a line: Cytochrome P450 Family 2 Subfamily C Member 19 (CYP2C19) small molecule antagonists: luciferase reporter qHTS assay (AID 1671197). Further: nearly all actives have a fitted effect of over 65% in size. A digest of the protocol: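 CYP2C19 P450-Glo, 1536-well qHTS. Cpd + enzyme/proluciferin substrate 10 min RT; + NADPH regen, 37C 1 h; stop with luciferin detection reagent, 20 min RT, luminescence (RLU). Pos ctrl ketoconazole.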
Chain of Cytochrome P450 2C19 (Homo sapiens) (P33261 whole entry, looked up): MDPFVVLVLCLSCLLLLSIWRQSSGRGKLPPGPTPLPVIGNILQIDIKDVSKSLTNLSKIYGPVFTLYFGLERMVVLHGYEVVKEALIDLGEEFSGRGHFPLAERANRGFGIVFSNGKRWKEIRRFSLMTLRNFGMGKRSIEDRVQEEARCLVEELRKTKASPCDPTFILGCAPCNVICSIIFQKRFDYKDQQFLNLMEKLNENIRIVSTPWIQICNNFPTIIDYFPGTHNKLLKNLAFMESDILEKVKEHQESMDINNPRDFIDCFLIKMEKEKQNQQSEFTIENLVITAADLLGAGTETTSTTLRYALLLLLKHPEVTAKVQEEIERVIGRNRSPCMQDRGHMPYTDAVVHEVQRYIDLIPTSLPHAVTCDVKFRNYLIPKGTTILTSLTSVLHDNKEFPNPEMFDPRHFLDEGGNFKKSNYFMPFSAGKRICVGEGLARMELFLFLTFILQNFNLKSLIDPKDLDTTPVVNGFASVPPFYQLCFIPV

Assay [6] has as its target Cytochrome P450 2C9 (Homo sapiens) (UniProt P11712). The assay is described as follows: Cytochrome P450 Family 2 Subfamily C Member 9 (CYP2C9) small molecule antagonists: luciferase reporter qHTS assay (AID 1671198). Further: nearly all actives have a fitted effect of over 50% in size. The gist of the method:
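CYP2C9 activity was measured with a P450-Glo proluciferin substrate. Enzyme–substrate mix was held with compound for 10 min at room temperature, then NADPH regeneration solution was added for 1 h at 37C. Luciferin product was read as luminescence.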

Assay [7] addresses Cytochrome P450 1A2 (Homo sapiens) (UniProt P05177). The assay is described as follows: Cytochrome P450 Family 1 Subfamily A Member 2 (CYP1A2) small molecule antagonists: luciferase reporter qHTS assay (AID 1671199). Further: nearly all actives have a fitted effect of over 50% in size. A digest of the protocol: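 Room-temperature CYP1A2 reaction with proluciferin substrate: compounds added from DMSO, 10 min preincubation, NADPH regeneration for 1 h. Luciferin detection reagent then added; luminescence recorded as RLU.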

Assay [8] has as its target Voltage-gated inwardly rectifying potassium channel KCNH2 (Homo sapiens) (UniProt Q12809). The assay is described as follows: Human Ether-a-go-go-Related Gene (hERG) channel small molecule antagonists: fluorescence cell-based qHTS assay (AID 1671200). Further: nearly all actives have a fitted effect of over 50% in size. The gist of the method: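 Read-out: thallium influx as a surrogate for potassium, tracked as fluorescence (480 nm ex/540 nm em) every second for 2 min after Stimulus Buffer addition in dye-loaded hERG-U2OS cells.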

Assay [9] deals with Cytochrome P450 3A4 (Homo sapiens) (UniProt P08684). The experiment in a line: Cytochrome P450 Family 3 Subfamily A Member 4 (CYP3A4) small molecule antagonists: luciferase reporter qHTS assay (AID 1671201). Further: nearly all actives have a fitted effect of over 50% in size. A digest of the protocol: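 Luminescent readout (RLU) proportional to CYP3A4 activity, from luciferin generated off a proluciferin substrate. Enzyme–substrate mix plus compound 10 min at room temp, NADPH regeneration 1 h, detection reagent 20 min.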
Chain of Cytochrome P450 3A4 (Homo sapiens) (P08684 whole entry, looked up): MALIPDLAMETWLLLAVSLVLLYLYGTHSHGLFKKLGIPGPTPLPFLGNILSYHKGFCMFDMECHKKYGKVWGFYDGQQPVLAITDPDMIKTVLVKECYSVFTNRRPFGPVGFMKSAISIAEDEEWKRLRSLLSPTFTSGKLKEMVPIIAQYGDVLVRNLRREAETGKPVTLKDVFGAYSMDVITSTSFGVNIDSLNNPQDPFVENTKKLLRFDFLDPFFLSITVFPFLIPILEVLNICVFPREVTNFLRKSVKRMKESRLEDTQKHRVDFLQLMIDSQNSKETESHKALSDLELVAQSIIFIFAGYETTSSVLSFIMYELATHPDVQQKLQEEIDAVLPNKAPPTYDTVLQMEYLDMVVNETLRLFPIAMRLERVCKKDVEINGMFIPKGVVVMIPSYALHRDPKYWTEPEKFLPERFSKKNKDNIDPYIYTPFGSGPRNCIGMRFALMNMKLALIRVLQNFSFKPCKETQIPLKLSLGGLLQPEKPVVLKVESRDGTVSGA
Potency means the concentration at half of the fitted maximal effect.

Chain of Acetylcholinesterase (Homo sapiens) (P22303 whole entry, looked up): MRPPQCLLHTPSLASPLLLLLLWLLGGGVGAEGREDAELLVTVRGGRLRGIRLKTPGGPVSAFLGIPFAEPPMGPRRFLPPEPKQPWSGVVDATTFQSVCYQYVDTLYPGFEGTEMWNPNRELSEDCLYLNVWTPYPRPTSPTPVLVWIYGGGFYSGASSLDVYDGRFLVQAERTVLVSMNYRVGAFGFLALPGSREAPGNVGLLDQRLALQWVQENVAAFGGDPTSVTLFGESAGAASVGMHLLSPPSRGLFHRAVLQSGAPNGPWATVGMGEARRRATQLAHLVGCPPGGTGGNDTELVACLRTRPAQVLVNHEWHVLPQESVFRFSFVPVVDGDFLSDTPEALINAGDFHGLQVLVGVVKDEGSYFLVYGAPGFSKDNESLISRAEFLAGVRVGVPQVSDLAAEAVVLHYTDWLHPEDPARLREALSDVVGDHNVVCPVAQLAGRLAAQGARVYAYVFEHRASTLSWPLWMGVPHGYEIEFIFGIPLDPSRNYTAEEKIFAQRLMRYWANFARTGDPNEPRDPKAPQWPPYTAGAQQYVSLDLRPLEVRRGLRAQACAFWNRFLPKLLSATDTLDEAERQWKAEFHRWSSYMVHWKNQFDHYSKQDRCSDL
Chain of Cytochrome P450 2C9 (Homo sapiens) (P11712 whole entry, looked up): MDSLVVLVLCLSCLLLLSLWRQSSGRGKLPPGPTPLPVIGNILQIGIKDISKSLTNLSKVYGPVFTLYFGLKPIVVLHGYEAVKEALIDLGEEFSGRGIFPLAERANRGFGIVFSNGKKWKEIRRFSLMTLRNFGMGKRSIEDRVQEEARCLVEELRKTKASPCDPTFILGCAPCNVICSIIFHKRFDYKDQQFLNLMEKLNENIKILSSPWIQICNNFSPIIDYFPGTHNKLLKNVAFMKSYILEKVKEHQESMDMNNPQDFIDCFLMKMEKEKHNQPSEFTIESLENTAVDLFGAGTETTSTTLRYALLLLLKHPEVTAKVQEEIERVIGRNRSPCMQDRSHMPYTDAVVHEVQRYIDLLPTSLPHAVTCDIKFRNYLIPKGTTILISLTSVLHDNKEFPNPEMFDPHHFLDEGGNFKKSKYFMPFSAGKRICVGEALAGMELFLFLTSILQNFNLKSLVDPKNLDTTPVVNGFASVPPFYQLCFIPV
Chain of Cytochrome P450 1A2 (Homo sapiens) (P05177 whole entry, looked up): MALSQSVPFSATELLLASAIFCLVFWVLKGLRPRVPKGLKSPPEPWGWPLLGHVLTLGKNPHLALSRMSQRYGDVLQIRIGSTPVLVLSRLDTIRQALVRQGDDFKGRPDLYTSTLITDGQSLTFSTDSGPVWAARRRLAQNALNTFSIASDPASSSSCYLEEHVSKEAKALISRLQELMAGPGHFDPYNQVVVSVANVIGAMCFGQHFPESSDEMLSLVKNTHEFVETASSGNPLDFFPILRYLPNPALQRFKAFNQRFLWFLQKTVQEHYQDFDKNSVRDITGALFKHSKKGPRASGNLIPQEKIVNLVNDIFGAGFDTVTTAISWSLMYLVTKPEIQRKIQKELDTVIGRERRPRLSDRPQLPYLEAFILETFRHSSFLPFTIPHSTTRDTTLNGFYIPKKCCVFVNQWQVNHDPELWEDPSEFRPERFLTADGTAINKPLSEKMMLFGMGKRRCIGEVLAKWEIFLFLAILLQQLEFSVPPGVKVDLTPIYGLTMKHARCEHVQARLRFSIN
Chain of Voltage-gated inwardly rectifying potassium channel KCNH2 (Homo sapiens) (Q12809 whole entry, looked up): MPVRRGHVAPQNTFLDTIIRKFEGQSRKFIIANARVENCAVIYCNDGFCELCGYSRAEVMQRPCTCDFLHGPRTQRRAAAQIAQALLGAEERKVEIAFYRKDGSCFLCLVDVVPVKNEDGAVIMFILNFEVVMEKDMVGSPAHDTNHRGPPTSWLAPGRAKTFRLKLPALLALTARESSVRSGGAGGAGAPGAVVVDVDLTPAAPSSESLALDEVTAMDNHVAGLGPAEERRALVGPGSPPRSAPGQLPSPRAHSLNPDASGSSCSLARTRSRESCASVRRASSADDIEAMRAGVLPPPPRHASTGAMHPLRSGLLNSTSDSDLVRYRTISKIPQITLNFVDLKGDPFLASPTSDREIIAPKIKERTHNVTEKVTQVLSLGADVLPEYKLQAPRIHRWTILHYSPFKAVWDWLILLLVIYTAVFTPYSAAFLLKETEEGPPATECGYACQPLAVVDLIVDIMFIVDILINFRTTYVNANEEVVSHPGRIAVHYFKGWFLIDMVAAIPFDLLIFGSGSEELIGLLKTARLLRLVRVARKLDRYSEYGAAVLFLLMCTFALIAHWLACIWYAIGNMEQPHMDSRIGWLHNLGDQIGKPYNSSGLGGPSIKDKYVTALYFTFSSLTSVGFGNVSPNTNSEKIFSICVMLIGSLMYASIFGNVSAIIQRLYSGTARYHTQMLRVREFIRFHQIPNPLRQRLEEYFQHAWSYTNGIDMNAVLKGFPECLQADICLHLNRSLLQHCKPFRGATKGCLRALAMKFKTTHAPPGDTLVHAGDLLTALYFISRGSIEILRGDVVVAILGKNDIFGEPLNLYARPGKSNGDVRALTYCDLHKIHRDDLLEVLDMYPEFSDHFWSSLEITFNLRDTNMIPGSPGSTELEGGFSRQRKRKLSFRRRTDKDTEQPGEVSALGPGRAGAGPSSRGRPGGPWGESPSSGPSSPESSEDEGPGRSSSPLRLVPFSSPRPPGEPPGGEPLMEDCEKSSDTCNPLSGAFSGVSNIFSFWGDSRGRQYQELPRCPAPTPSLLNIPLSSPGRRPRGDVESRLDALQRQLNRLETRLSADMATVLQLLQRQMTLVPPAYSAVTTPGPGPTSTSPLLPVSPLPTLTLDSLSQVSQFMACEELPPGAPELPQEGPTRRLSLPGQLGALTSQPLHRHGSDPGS

Regarding `CC(O)C#N` (centres undefined), the Potency entry in [1], in assay [2], in assay [3], in assay [4], in assay [5] and in assay [6] was “inactive” throughout. For the same molecule, the Potency entry in assay [7], in assay [8] and in assay [9] was “inactive” throughout.
Regarding `OC(c1ccc(Cl)cc1)(c1ccc(Cl)cc1)C(Cl)(Cl)Cl`, the Potency result in [1], in assay [2], in assay [3] and in assay [9] was “inactive” throughout. Further, the Potency was 31.7 µM (active) in [4]; 0.0564 µM (active) in assay [5]; 5.03 µM (active) in assay [6]; 14.2 µM (active) in [7]; 24.5 µM (active) in assay [8].
For `Cc1cccc(OP(=O)(Oc2cccc(C)c2)Oc2cccc(C)c2)c1`, the Potency result in [1], in assay [2], in [3] and in assay [4] was “inactive” throughout. Also, the Potency in [5] is 20 µM (active); in assay [6], 35.6 µM (active).
For the molecule `CC(C)C1CCC(Cc2ccc(Cl)cc2)C1(O)Cn1cncn1` (centres undefined), the Potency result in assay [1], in assay [2] and in assay [3] was “inactive” each time. In addition, the Potency in [4] is 22.2 µM (active); in assay [5] it was 0.353 µM (active); in assay [6], 0.789 µM (active); in [7], 31.4 µM (active); in assay [8] it was 34.3 µM (active); in [9], 0.0498 µM (active).
For `Oc1c(Cl)c(Cl)cc(Cl)c1Cl`, the Potency entry in [1], in assay [2], in assay [3], in assay [4], in [5] and in assay [8] was “inactive” throughout. Moreover, in assay [9], the Potency entry was “inactive”. Moreover, the Potency in assay [6] was 21.8 µM (active); in assay [7], 69.1 µM (active).
`C=CC(=O)OCC(COC(=O)C=C)(COC(=O)C=C)COC(=O)C=C`: the Potency result in [1], in assay [2], in [3], in assay [7] and in assay [8] was “inactive” throughout. Further, the Potency in assay [4] is 28.3 µM (active); in assay [5], 17.8 µM (active); in [6], 14.2 µM (active); in assay [9], 1.26 µM (active).
Consider `N#CCCO`, for which the Potency result in assay [1], in [2], in assay [3], in assay [4], in [5] and in [6] was “inactive” in each case. In addition, the Potency result in [7], in assay [8] and in [9] was “inactive” each time.
As for `BrC(Br)Br`, the Potency result in assay [1], in assay [2], in assay [3], in [5] and in assay [6] was “inactive” in each case. Besides, the Potency in assay [4] is 25.2 µM (active); in assay [7] it was 44.8 µM (active).
As for `CC(=O)c1ccc(-c2ccccc2)cc1`, the Potency result in assay [1], in [2], in assay [3], in [4], in assay [8] and in assay [9] was “inactive” each time. In addition, the Potency in [5] is 31.7 µM (active); in assay [6] it was 15.9 µM (active); in assay [7], 5.03 µM (active).
As for `c1ccc2c(c1)OCC(C1=NCCN1)O2` (centres undefined), the Potency result in assay [1], in assay [2], in assay [3], in assay [5], in [6] and in [7] was “inactive” throughout. The Potency entry in assay [8] is “inactive”. The Potency in assay [4] is 13.8 µM (active).
In the case of `CC(=O)O[C@H]1CC[C@@]2(C)C(=CC[C@@H]3[C@@H]2CC[C@]2(C)C(=O)CC[C@@H]32)C1`, the Potency entry in assay [1], in assay [2], in [3], in [4], in assay [7] and in assay [9] was “inactive” in each case. The results for the Potency in assay [5], in [6] and in assay [8] were 31.7 µM (active), 31.7 µM (active) and 49 µM (active), respectively.
On to `CC(C)OS(C)(=O)=O`, for which the Potency entry in assay [1], in assay [2], in [3], in assay [5], in assay [6] and in assay [8] was “inactive” throughout. In addition, in assay [9], the Potency result was “inactive”. The Potency in assay [4] and in assay [7] was 40.2 µM (active) in each case.
As to `S=C=Nc1cccc2ccccc12`, the Potency entry in assay [1], in [2], in assay [3] and in [8] was “inactive” each time. The Potency in [4] was 14 µM (active); in assay [5] it was 2.8 µM (active); in assay [6] it was 4.98 µM (active); in assay [7] it was 8.85 µM (active).
With `N#Cc1ccc(O)cc1`, the Potency result in assay [1], in [2], in assay [3], in [4], in [6] and in [7] was “inactive” each time. Moreover, in assay [8], the Potency result was “inactive”. Moreover, in [5], the Potency is 89.4 µM (active).
Regarding `CCCN(CC)CC1COC2(CCC(C(C)(C)C)CC2)O1` (centres undefined), the Potency result in assay [1], in assay [2] and in assay [3] was “inactive” throughout. For the same molecule, the Potency in [4] was 12.6 µM (active); in assay [5], 11.2 µM (active).
On to `COP(=O)(OC)SCn1c(=O)oc2cc(Cl)cnc21`, for which the Potency in assay [1] was 7.1 µM (active); in assay [2], 0.252 µM (active); in assay [3], 71 µM (active); in assay [4] it was 39.9 µM (active); in [5], 25.2 µM (active); in assay [6] it was 31.7 µM (active). The Potency result in assay [8] is “inactive”.
On to `COc1ccc(OC)c(CC(C)N)c1` (centres undefined), for which the Potency result in [1], in assay [2], in assay [3], in [5], in [6] and in assay [7] was “inactive” each time. Moreover, the Potency entry in [8] and in assay [9] was “inactive” throughout. For the same molecule, in assay [4], the Potency was 7.62 µM (active).
For `CCCCCCCCCCBr`, the Potency result in [1], in assay [2], in [3], in assay [4], in [5] and in assay [6] was “inactive” throughout. In addition, in assay [8], the Potency entry was “inactive”.
Take `CC(C)OC(=S)S`: the Potency result in [1], in assay [2], in assay [3], in assay [4], in [5] and in assay [9] was “inactive” each time. Further, in assay [6], the Potency was 31.7 µM (active).
In the case of `CC(Cc1ccc(C(C)(C)C)cc1)CN1C[C@@H](C)O[C@@H](C)C1` (some centres undefined), the Potency entry in [1], in assay [2] and in assay [3] was “inactive” throughout. Besides, the Potency in assay [4] is 8.94 µM (active); in assay [5], 31.7 µM (active); in assay [6], 35.6 µM (active); in assay [8], 12.3 µM (active).
For `COS(=O)(=O)c1ccc(C)cc1`, the Potency entry in assay [1], in assay [2], in assay [3], in assay [4], in [5] and in assay [6] was “inactive” throughout. Besides, the Potency result in [8] and in [9] was “inactive” in each case.
Take `CCCCCCCCCC[N+](C)(C)CCCCCCCCCC`: the Potency in assay [1] is 31.7 µM (active); in assay [2], 56.4 µM (active); in assay [4] it was 1 µM (active); in assay [5] it was 35.6 µM (active); in assay [6], 39.9 µM (active); in assay [7] it was 39.9 µM (active). The Potency in [9] is 56.4 µM (active). In [3], the Potency entry was “inactive”.
As for `CC(Cl)CN(C)C` (centres undefined), the Potency entry in assay [1], in assay [2], in [3], in [4], in assay [5] and in assay [6] was “inactive” in each case. Also, the Potency entry in [7] and in [9] was “inactive” each time.
